# PubChem BioAssay (EPA / NIEHS)
# Activity calls are given as the source filed them. Rule for the calls: active = hit-call score of the fitted dose curve at least 0.9, where 1 is the maximum; inactive = score below 0.9.
# Columns and labels:
# Conditions in all cases: mRNA level, 48 h; actives raise or lower the signal
# [1] = read-out: Bcl-2 (BID) gene, BID (gene 637); assay: LTEA_HepaRG_BID: Life Technologies and Expression Analysis (LTEA) Assay for Bcl-2 (BID) gene using HepaRG (AID 2283476)
# Outline: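 Gene expression by qRT-PCR in HepaRG cells after 48 h exposure, duplicate wells, eight half-log concentrations topping at 100 uM in 0.5% DMSO. Normalized to ACTB, GAPDH, POLR2A; bidirectional fitting relative to DMSO.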
# Caspase-3 (Homo sapiens) = Caspase-3 (Homo sapiens) (UniProt P42574); assay: LTEA_HepaRG_CASP3: Life Technologies and Expression Analysis (LTEA) Assay for cysteine-aspartic acid protease (CASP3) using HepaRG (AID 2283477)
# Outline: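 Read-out is CASP3 mRNA level by TaqMan qRT-PCR in human HepaRG cells after 48 h chemical exposure. Eight half-log concentrations topping at 100 uM were tested in 0.5% DMSO; gain or loss was fitted relative to DMSO.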
# [2] = read-out: Cytochrome P450 (CYP24A1), CYP24A1 (gene 1591); assay: LTEA_HepaRG_CYP24A1: Life Technologies and Expression Analysis (LTEA) Assay for Cytochrome P450 (CYP24A1) using HepaRG (AID 2283478)
# Outline: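 HepaRG, 48 h chemical exposure, 8-pt half-log CRC from 100 uM, 0.5% DMSO vehicle, duplicates. Endpoint: CYP24A1 mRNA by Fluidigm TaqMan qRT-PCR, normalized ACTB/GAPDH/POLR2A; gain/loss fit vs DMSO.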
# [3] = read-out: Cytochrome P450 (CYP1A2), CYP1A2 (gene 1544); assay: LTEA_HepaRG_CYP1A2: Life Technologies and Expression Analysis (LTEA) Assay for Cytochrome P450 (CYP1A2) using HepaRG (AID 2283479)
# Outline: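 CYP1A2 transcript induction or loss, quantified by Fluidigm qRT-PCR against three housekeeping genes, was fitted bidirectionally against 0.5% DMSO controls. Human HepaRG cells received eight half-log concentrations from 100 uM over 48 h.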
# [4] = read-out: cysteine-aspartic acid protease (CASP8), CASP8 (gene 841); assay: LTEA_HepaRG_CASP8: Life Technologies and Expression Analysis (LTEA) Assay for cysteine-aspartic acid protease (CASP8) using HepaRG (AID 2283480)
# Outline: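 Differentiated human HepaRG cells, plated 48 h then switched to serum-free induction medium, were exposed in duplicate for 48 h to 8 half-log concentrations up to 100 uM in 0.5% DMSO. CASP8 mRNA was quantified by qRT-PCR, normalized to ACTB/GAPDH/POLR2A.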
# [5] = read-out: Cytochrome P450 (CYP2B6), CYP2B6 (gene 1555); assay: LTEA_HepaRG_CYP2B6: Life Technologies and Expression Analysis (LTEA) Assay for Cytochrome P450 (CYP2B6) using HepaRG (AID 2283481)
# Outline: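 HepaRG cells plated 48 h, switched to serum-free induction medium, then dosed 48 h (8 points, half-log from 100 uM, 0.5% DMSO). RNA isolated; CYP2B6 expression measured by qRT-PCR; gain or loss fitted relative to DMSO.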
# [6] = read-out: Cytochrome P450 2C19 (Homo sapiens) (UniProt P33261); assay: LTEA_HepaRG_CYP2C19: Life Technologies and Expression Analysis (LTEA) Assay for CYP2C19 using HepaRG (AID 2283482)
# Outline: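 Transcript levels of CYP2C19 were quantified by qRT-PCR after HepaRG cells were treated for 48 hours with test chemicals up to 100 uM (eight half-log concentrations, 0.5% DMSO vehicle). Gain or loss of signal was fitted relative to DMSO.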
# CYP2C9 (gene 1559) = assay: LTEA_HepaRG_CYP2C9: Life Technologies and Expression Analysis (LTEA) Assay for CYP2C9 using HepaRG (AID 2283484)
# Outline: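 Differentiated human HepaRG cells were exposed 48 h in serum-free induction medium to eight half-log concentrations up to 100 uM in 0.5% DMSO. CYP2C9 mRNA was measured by qRT-PCR, normalized to ACTB, GAPDH and POLR2A, and fitted bidirectionally against DMSO.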
# CYP2E1 (gene 1571) = assay: LTEA_HepaRG_CYP2E1: Life Technologies and Expression Analysis (LTEA) Assay for CYP2E1 using HepaRG (AID 2283485)
# Outline: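 HepaRG cells, plated 48 h, then exposed 48 h in serum-free induction medium to eight half-log concentrations from 100 uM in 0.5% DMSO, duplicate. CYP2E1 mRNA by qRT-PCR, normalized to ACTB/GAPDH/POLR2A; bidirectional fit versus DMSO.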
# CYP4A11 (gene 1579) = assay: LTEA_HepaRG_CYP4A11: Life Technologies and Expression Analysis (LTEA) Assay for CYP4A11 using HepaRG (AID 2283486)
# Outline: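 HepaRG, 48 h chem exposure, 8 conc (100 uM top, half-log), 0.5% DMSO vehicle; qRT-PCR readout, housekeeping-gene normalized; bidirectional curve fit vs DMSO baseline.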
# [7] = read-out: Cytochrome P450 3A4 (Homo sapiens) (UniProt P08684); assay: LTEA_HepaRG_CYP3A4: Life Technologies and Expression Analysis (LTEA) Assay for CYP3A4 using HepaRG (AID 2283487)
# Outline: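 Differentiated HepaRG cells in serum-free induction medium exposed in duplicate for 48 h to 8 half-log concentrations up to 100 uM in 0.5% DMSO. CYP3A4 mRNA measured by qRT-PCR normalized to ACTB, GAPDH and POLR2A; bidirectional fit versus DMSO.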
# [8] = read-out: Pro-epidermal growth factor (Homo sapiens) (UniProt P01133); assay: LTEA_HepaRG_EGF: Life Technologies and Expression Analysis (LTEA) Assay for Epidermal growth factor (EGF) using HepaRG (AID 2283489)
# Outline: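 HepaRG, 48 h dosing, 100 uM top, half-log x8, 0.5% DMSO. Readout: TaqMan qRT-PCR (Fluidigm array), housekeeping-normalized. Gain or loss of signal fit vs DMSO.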
# [9] = read-out: Early growth response protein 1 (EGR1) transcription factor, EGR1 (gene 1958); assay: LTEA_HepaRG_EGR1: Life Technologies and Expression Analysis (LTEA) Assay for Early growth response protein 1 (EGR1) transcription factor using HepaRG (AID 2283490)
# Outline: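 Differentiated human HepaRG cells in serum-free induction medium were exposed in duplicate for 48 h to eight concentrations (top 100 uM, half-log steps) in 0.5% DMSO. EGR1 mRNA was quantified by qRT-PCR, normalized to ACTB, GAPDH and POLR2A, and fitted bidirectionally versus DMSO.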
# [10] = read-out: Ezrin (EZR), EZR (gene 7430); assay: LTEA_HepaRG_EZR: Life Technologies and Expression Analysis (LTEA) Assay for Ezrin (EZR) using HepaRG (AID 2283491)
# Outline: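 Differentiated human HepaRG cells, 48 h after plating, were exposed in serum-free induction medium for 48 hours to eight half-log concentrations up to 100 uM in 0.5% DMSO. EZR mRNA was measured by TaqMan qRT-PCR, normalized to ACTB, GAPDH and POLR2A, and fitted bidirectionally against DMSO.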
# [11] = read-out: Cytochrome P450 3A7 (Homo sapiens) (UniProt P24462); assay: LTEA_HepaRG_CYP3A7: Life Technologies and Expression Analysis (LTEA) Assay for CYP3A7 using HepaRG (AID 2283492)
# Outline: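 Human HepaRG liver cells, 48 h post-plating, switched to serum-free induction medium and exposed in duplicate for 48 h. Dosing: 100 uM top, half-log dilutions, 8 points, 0.5% DMSO vehicle. Read-out: CYP3A7 mRNA, gain or loss fitted against DMSO baseline.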
# [12] = read-out: Fatty Acid-Binding Protein 1 (FABP1), FABP1 (gene 2168); assay: LTEA_HepaRG_FABP1: Life Technologies and Expression Analysis (LTEA) Assay for Fatty Acid-Binding Protein 1 (FABP1) using HepaRG (AID 2283494)
# Outline: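 Differentiated human HepaRG cells were exposed in duplicate for 48 h in serum-free induction medium to 8-point half-log concentration series topping at 100 uM in 0.5% DMSO. FABP1 mRNA measured by TaqMan qRT-PCR, normalized to ACTB/GAPDH/POLR2A; bidirectional fit versus DMSO.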
# CYP2C8 (gene 1558) = assay: LTEA_HepaRG_CYP2C8: Life Technologies and Expression Analysis (LTEA) Assay for CYP2C8 using HepaRG (AID 2283483)
# Outline: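 Differentiated human HepaRG cells were exposed for 48 h in serum-free induction medium to eight half-log concentrations up to 100 uM in 0.5% DMSO, in duplicate. CYP2C8 mRNA was measured by TaqMan qRT-PCR, normalized to ACTB, GAPDH and POLR2A, and fitted bidirectionally against DMSO.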
# [13] = read-out: Cytochrome P450 4A22 (Homo sapiens) (UniProt Q5TCH4); assay: LTEA_HepaRG_CYP4A22: Life Technologies and Expression Analysis (LTEA) Assay for Cytochrome P450 4A22 (CYP4A22) using HepaRG (AID 2283495)
# Outline: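 Readout is CYP4A22 transcript induction or loss, quantified by qRT-PCR and normalized to ACTB, GAPDH and POLR2A. Human HepaRG cells receive test chemicals for 48 h at eight half-log concentrations from 100 uM in 0.5% DMSO.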
# [14] = read-out: DNA damage-inducible transcript 3 (DDIT3), DDIT3 (gene 1649); assay: LTEA_HepaRG_DDIT3: Life Technologies and Expression Analysis (LTEA) Assay for DNA damage-inducible transcript 3 (DDIT3) using HepaRG (AID 2283488)
# Outline: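 HepaRG cells, 48 h after plating, exposed 48 h in serum-free induction medium to 8 half-log concentrations up to 100 uM in 0.5% DMSO, in duplicate. DDIT3 mRNA measured by TaqMan qRT-PCR, normalized to ACTB, GAPDH and POLR2A. Fitted bidirectionally against DMSO.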
# Chain of Cytochrome P450 2C19 (Homo sapiens) (P33261 whole entry, looked up): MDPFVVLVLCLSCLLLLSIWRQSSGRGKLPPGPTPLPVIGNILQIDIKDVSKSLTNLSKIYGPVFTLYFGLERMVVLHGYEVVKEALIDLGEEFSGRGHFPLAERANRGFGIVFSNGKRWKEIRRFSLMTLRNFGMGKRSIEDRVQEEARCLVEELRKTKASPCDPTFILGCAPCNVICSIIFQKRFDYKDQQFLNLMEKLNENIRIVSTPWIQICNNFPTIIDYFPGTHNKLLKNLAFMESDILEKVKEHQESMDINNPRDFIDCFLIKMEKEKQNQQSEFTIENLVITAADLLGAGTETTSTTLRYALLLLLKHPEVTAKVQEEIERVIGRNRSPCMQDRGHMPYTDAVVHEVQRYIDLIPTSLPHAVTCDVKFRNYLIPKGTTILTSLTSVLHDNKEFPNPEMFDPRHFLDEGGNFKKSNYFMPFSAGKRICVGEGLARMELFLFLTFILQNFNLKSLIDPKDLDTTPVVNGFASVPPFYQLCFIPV
# Chain of Cytochrome P450 3A4 (Homo sapiens) (P08684 whole entry, looked up): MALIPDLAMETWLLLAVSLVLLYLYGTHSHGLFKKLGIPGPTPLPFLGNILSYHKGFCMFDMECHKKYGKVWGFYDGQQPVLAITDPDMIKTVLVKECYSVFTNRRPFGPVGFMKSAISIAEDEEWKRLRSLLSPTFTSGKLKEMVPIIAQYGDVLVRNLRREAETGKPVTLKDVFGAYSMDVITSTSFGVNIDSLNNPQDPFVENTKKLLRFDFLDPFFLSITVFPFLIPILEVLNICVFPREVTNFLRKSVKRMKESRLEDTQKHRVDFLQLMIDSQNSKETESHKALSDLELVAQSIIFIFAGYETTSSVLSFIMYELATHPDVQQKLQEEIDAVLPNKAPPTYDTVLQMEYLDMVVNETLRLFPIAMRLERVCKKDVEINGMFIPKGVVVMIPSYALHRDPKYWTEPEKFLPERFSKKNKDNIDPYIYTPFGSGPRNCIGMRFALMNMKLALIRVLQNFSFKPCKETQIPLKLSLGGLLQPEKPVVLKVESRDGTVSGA
# Chain of Caspase-3 (Homo sapiens) (P42574 whole entry, looked up): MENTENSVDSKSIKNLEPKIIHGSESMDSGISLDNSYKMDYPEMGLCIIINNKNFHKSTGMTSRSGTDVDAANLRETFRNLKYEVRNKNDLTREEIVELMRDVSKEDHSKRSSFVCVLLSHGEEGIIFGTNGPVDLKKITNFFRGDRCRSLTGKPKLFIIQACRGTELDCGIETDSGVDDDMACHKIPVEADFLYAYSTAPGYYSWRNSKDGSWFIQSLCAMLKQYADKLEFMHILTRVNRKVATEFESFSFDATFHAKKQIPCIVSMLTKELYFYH
# Chain of Cytochrome P450 3A7 (Homo sapiens) (P24462 whole entry, looked up): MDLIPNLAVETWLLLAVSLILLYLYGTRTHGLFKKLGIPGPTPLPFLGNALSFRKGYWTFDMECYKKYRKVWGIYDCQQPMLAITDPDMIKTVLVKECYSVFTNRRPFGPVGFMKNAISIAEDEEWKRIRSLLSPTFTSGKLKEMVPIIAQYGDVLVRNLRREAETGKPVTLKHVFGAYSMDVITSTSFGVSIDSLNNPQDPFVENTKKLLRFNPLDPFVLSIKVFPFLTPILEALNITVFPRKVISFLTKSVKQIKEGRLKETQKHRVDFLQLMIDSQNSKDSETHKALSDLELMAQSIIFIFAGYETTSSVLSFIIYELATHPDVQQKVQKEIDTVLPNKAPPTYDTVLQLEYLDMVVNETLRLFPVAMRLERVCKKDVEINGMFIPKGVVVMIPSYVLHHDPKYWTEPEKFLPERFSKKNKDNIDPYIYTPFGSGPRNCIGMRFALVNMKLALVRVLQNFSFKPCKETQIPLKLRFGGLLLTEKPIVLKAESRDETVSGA
smiles,measurement,setting,value
CCC(=NOC/C=C/Cl)C1=C(O)CC(C2CCOCC2)CC1=O (stereo not drawn),outcome,[1],inactive
same,outcome,Caspase-3 (Homo sapiens),inactive
same,outcome,[2],inactive
same,outcome,[3],inactive
same,outcome,[4],inactive
same,outcome,[5],inactive
same,outcome,[6],inactive
same,outcome,CYP2C9 (gene 1559),inactive
same,outcome,CYP2E1 (gene 1571),inactive
same,outcome,CYP4A11 (gene 1579),inactive
same,outcome,[7],inactive
same,outcome,[8],inactive
same,outcome,[9],inactive
same,outcome,[10],inactive
same,outcome,[11],inactive
same,outcome,[12],inactive
CNC(=O)ON=C(SC)C(=O)N(C)C,outcome,[1],inactive
same,outcome,Caspase-3 (Homo sapiens),inactive
same,outcome,[2],inactive
same,outcome,[3],inactive
same,AC50,[4],0.369 µM (active)
same,outcome,[5],inactive
same,outcome,[6],inactive
same,AC50,CYP2C8 (gene 1558),0.0994 µM (active)
same,outcome,CYP2C9 (gene 1559),inactive
same,outcome,CYP2E1 (gene 1571),inactive
same,outcome,CYP4A11 (gene 1579),inactive
same,outcome,[7],inactive
same,outcome,[8],inactive
same,outcome,[9],inactive
same,outcome,[10],inactive
same,outcome,[11],inactive
same,outcome,[12],inactive
same,outcome,[13],inactive
O=c1ccc(=O)[nH][nH]1,outcome,[1],inactive
same,outcome,Caspase-3 (Homo sapiens),inactive
same,outcome,[2],inactive
same,outcome,[3],inactive
same,AC50,[5],4.2 µM (active)
same,outcome,[6],inactive
same,outcome,CYP2C8 (gene 1558),inactive
same,outcome,CYP2C9 (gene 1559),inactive
same,AC50,CYP2E1 (gene 1571),16 µM (active)
same,outcome,CYP4A11 (gene 1579),inactive
same,outcome,[7],inactive
same,outcome,[14],inactive
same,outcome,[8],inactive
same,outcome,[9],inactive
same,outcome,[10],inactive
same,outcome,[11],inactive
same,outcome,[12],inactive
same,outcome,[13],inactive
CCCCN(CC)c1c([N+](=O)[O-])cc(C(F)(F)F)cc1[N+](=O)[O-],outcome,[1],inactive
same,outcome,Caspase-3 (Homo sapiens),inactive
same,outcome,[2],inactive
same,AC50,[3],35.8 µM (active)
same,outcome,[4],inactive
same,AC50,[5],32 µM (active)
same,AC50,[6],50 µM (active)
same,outcome,CYP2C9 (gene 1559),inactive
same,outcome,CYP2E1 (gene 1571),inactive
same,outcome,CYP4A11 (gene 1579),inactive
same,AC50,[7],23.2 µM (active)
same,outcome,[8],inactive
same,outcome,[9],inactive
same,outcome,[10],inactive
same,outcome,[11],inactive
same,outcome,[12],inactive
